Source: PubChem (National Center for Advancing Translational Sciences (NCATS))
This excerpt belongs to a sample that is enriched for hits.
ERK EGF block = blocks ERK signaling stimulated by EGF; HEK293-V1b, EGF-stimulated phospho-ERK AlphaScreen; Potency, µM (series often up to 11.5 µM), usual class: inhibitors; actives 0.41% (n = 130,000); AID 1454; active = well fitted inhibition curve with a large enough effect; note: nearly all actives have a fitted effect of over 55% in size
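Readout: AlphaScreen signal for phosphorylated ERK in lysed HEK293 cells stably expressing V1b. Stimulus 25 nM EGF, 5 min, following 30 min compound exposure. Data scaled to DMSO basal and full EGF activation.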
Each line names hits and unclear results; the compound was inactive in the other large screens.

CC1O[C@@H](O[C@H]2C(Oc3cc(O)c4c(c3)OC(c3ccc(O)cc3)CC4=O)OC(CO)C(O)C2O)C(O)C(O)C1O (stereo not given in full)	none
Cc1[nH]n(-c2ccccc2)c(=O)c1N=Nc1ccccc1C(=O)N1CCOCC1	none
Cc1cc2ccccn2c1C(=O)c1cccc([N+](=O)[O-])c1	none
O=C1C(Cl)=C(N2CCN(c3ccccc3[N+](=O)[O-])CC2)C(=O)c2ccccc21	ERK EGF block 25.1µM
N[C@H](CO)Cc1cnc[nH]1	none
CCCN1C(=O)/C(=C\C=C2/C=CN(CC)c3ccccc32)SC1=S	none
C=C[C@H]1CN2CC[C@@H]1C[C@H]2[C@@H](O)c1ccnc2ccc(OC)cc12	none
O=C(c1cnccn1)N1CCC[C@@]2(CCN(c3ccccn3)C2)C1	none
CCN(CC)c1ccc(/C=N/N2C(=O)c3ccccc3C2=O)c(O)c1	none
Cc1ccc(Nc2c(-c3ccccc3O)nc3cnccn23)cc1	ERK EGF block 25µM
COc1cc(OC)c2c(c1C(CCN1CCOCC1)c1ccc(N(C)C)cc1)OC(=O)CC2c1ccc(N(C)C)cc1 (stereo not given)	none
c1ccc2c(NCC3CCCO3)nc(N3CCCCC3)nc2c1 (stereo not given)	none
COc1cc2c(cc1OC)C1N(CC2)C(=O)CCC12C(=O)CCCC2=O (stereo not given)	none
CC(=O)N(CC(O)CN(C(C)=O)c1c(I)c(C(=O)NC[C@@H](O)CO)c(I)c(C(=O)NC[C@@H](O)CO)c1I)c1c(I)c(C(=O)NC[C@@H](O)CO)c(I)c(C(=O)NC[C@@H](O)CO)c1I	none
COC(=O)[C@@H](O)CC[C@@H](C)Cc1c(OC)c(OC)c(C)c(OC)c1OC	none
COc1ccc(/C=N\Nc2ccccc2[N+](=O)[O-])c(C(=O)O)c1OC	none
COc1ccc(C(=O)Nc2nc(-c3cccs3)c(NC(C)=O)s2)cc1	none
O=C(CSc1cccc[n+]1[O-])Nc1ccc(C(F)(F)F)cc1[N+](=O)[O-]	none
NC1CONC1=O (stereo not given)	none
COc1ccc(-c2csc(NC(=O)c3ccoc3C)n2)cc1	ERK EGF block 15.8µM
COc1ccc(-c2csc(NC(=O)c3ccccc3C(=O)O)n2)cc1	none
CC(=O)Nc1cccc(-c2csc(NCc3ccccc3)n2)c1	none
CN(C)CCCN(C(=O)c1ccc2c(c1)CCCC2)c1nc2ccc(Cl)cc2s1	ERK EGF block 20µM
Cc1nnc(SCC2=C(C(=O)O)N3C(=O)[C@@H](NC(=O)Cn4cnnn4)[C@@H]3SC2)s1	none
NCC1OC(OC2C(N)CC(N)[C@@H](O)[C@@H]2OC2O[C@H](CO)[C@@H](O[C@@H]3OC(CN)C(O)C(O)C3N)C2O)C(N)C(O)C1O (stereo not given in full)	none
COc1cc(C=O)c([N+](=O)[O-])cc1OC	none
CCN(CC)CCCC(C)n1c(-c2ccccc2)nc2c(NCCO)nc(C)nc21 (stereo not given)	none
COc1cc(N)c(Cl)cc1C(=O)N[C@H]1CCN(CCCOc2ccc(F)cc2)C[C@@H]1OC	none
COc1ccc(C(=O)OC2CC3CC[C@H](C2)N3C(C)=O)cc1OC (stereo not given in full)	none
CC(=O)OCC1OC(Oc2cc(OC(C)=O)c3c(=O)cc(-c4ccc(OC(C)=O)c(OC(C)=O)c4)oc3c2)C(OC(C)=O)C(OC(C)=O)C1OC(C)=O (stereo not given)	none
Cc1[nH]n(-c2ccccc2)c(=O)c1N=Nc1ccccc1	ERK EGF block 15.8µM
CC1CCCN(C2=C(NS(=O)(=O)c3ccc(Cl)cc3)C(=O)c3ccccc3C2=O)C1 (stereo not given)	ERK EGF block 10µM
Cc1[nH]c2ccccc2c1/C=N/NS(=O)(=O)c1ccccc1	none
C[C@@H](O)C#C[Si](C)(C)c1ccccc1	none
COc1cccc([C@@H]2Oc3ccc(Br)cc3C[C@H]2OC(=O)N[C@H](C)C2CCCCC2)c1	none
CC(C)(C)NC[C@H](O)COc1cccc2c1C[C@@H](O)[C@@H](O)C2	none
Cc1cccc(C)c1NC(=O)c1cccc2c1-c1ccccc1C2=O	none
Cc1ccccc1C(=O)Nc1c(-c2cccs2)c(=O)c2ccccc2n1C	none
COc1ccccc1/C=N\Nc1ccccc1[N+](=O)[O-]	ERK EGF block 10µM
COc1ccc2c(c1)C(=O)[C@@H](OC(=O)NCc1ccco1)[C@H](c1ccc(OC)c(Br)c1)O2	none
COc1ccc(-c2csc(NC(=O)c3ccc(S(C)(=O)=O)cc3)n2)cc1	none
COc1ccccc1-c1nc2ccccc2nc1-c1ccccc1OC	none
N=C1Sc2ccccc2C2=NCCCN12	none
CN(C)CCCN(C(=O)c1sc2ccccc2c1Cl)c1nc2ccc(F)cc2s1	none
CCN1C(=O)/C(=C/C=C2/Sc3ccc4ccccc4c3N2CCO)SC1=S	none
O=C(CSc1nc2ccccc2c(=O)n1-c1ccccc1)N1CCC1	none
COC(=O)Cn1c(C(=O)N2CCCC2)cc2c1C[C@H]1CN(C(=O)c3ccccc3)[C@@](Cc3ccccc3)(C(=O)OC)[C@@H]21	none
O=C(Nc1ccc(Cl)c(S(=O)(=O)N2CCOCC2)c1)c1ccc(OCC2CCCO2)cc1 (stereo not given)	ERK EGF block 14µM
COc1ccc(NC(=O)N2CC3(CCN(C(=O)c4ccc(OC)cc4)CC3)C2)cc1	none
COc1ccc(/C=C\C(=O)Nc2ccccc2C(=O)O)cc1OC	none
CC(C)Oc1ccc(-c2nc(NCC3CCCO3)c3ccccc3n2)cc1 (stereo not given)	ERK EGF block 31.6µM
CCCC1O[C@@H]2C[C@H]3[C@@H]4CCC5=CC(=O)C=C[C@]5(C)C4[C@@H](O)C[C@]3(C)[C@]2(C(=O)CO)O1 (stereo not given in full)	none
CC(C)CC1NC(=O)C(CCCN)NC(=O)C(C(C)C)NC(=O)C2CCCN2C(=O)C(Cc2ccccc2)NC(=O)C(CC(C)C)NC(=O)C(CCCN)NC(=O)C(C(C)C)NC(=O)C2CCCN2C(=O)C(Cc2ccccc2)NC1=O (stereo not given)	ERK EGF block 3.55µM
O=C(Nc1ccc(S(=O)(=O)N2CCCC2)cc1)c1ccc(OCC2CCCO2)cc1 (stereo not given)	none
CC(C)OCCCNC1=C(Cl)C(=O)c2ccccc2C1=O	ERK EGF block 28.2µM
COC1(C)CC2C(CC1OC(=O)c1cc([N+](=O)[O-])cc([N+](=O)[O-])c1)C2(C)C (stereo not given)	ERK EGF block 25.1µM
CC(C)OC(=O)[C@@H]1CC[C@H](C)[C@@H](CCCC=O)O1	none
CC(C)c1ccccc1-n1c(SCC(=O)N2CCc3ccccc3C2)nc2ccccc2c1=O	none
COC(=O)N1[C@H]2CC[C@@]3(C)C=C(C)O[C@]1(C)C3c1ccccc12	none
C=C1C[C@@]23C[C@]1(O)CC[C@@H]2[C@]12C=C[C@@H](O)[C@](C)(C(=O)O1)[C@H]2[C@H]3C(=O)O	none
CN(C)CCCN(C(=O)COc1ccccc1)c1nc2ccc(Cl)cc2s1	none
CC#CCC1(C(=O)OC)C(=O)NC[C@H]1c1ccccc1 (stereo not given in full)	none
CCCn1c(C)nc2c(NCCCN(CCO)CCO)nc(C)nc21	none
NC(=O)c1cccnc1Nc1cccc(F)c1	none
Cc1nc(NCc2ccccc2)c2nc(-c3ccccc3)n(CC(C)(C)CN(C)C)c2n1	none
CC(Sc1cccc[n+]1[O-])C(=O)Nc1ccc([N+](=O)[O-])cc1Cl (stereo not given)	none
C=CC[C@](C)(O)c1ccccc1	none
O=C(/C=C/c1c(C(=O)O)[nH]c2cc(Cl)cc(Cl)c12)Nc1ccccc1	none
COS(C)(=O)=O	none
Cc1ccc(C(=O)NCCSCc2ccccc2)cc1[N+](=O)[O-]	none
CC(C)C[C@@H](CC(=O)N[C@@H](CCC(=O)O)CC(=O)O)NC(=O)[C@@H]1CNCC[C@H]1NC(=O)C[C@@H](NC(=O)C[C@H](Cc1ccccc1)NC(=O)[C@@H]1CNCC[C@H]1N)C(C)C	none
COC(=O)CC1c2ccccc2C=C(C2CC2)N1C(=O)OC (stereo not given)	none
CC(C)Oc1ccccc1/C=N/Nc1ccccc1[N+](=O)[O-]	ERK EGF block 12.6µM
Cc1cc(C)nc(S/C=C/C(=O)c2ccccc2F)n1	ERK EGF block 28.2µM
